Platelet DG rel: modulates dense granule release in human platelets; human platelet-rich plasma, SFLLRN dense granule ATP release, luminescence; inhibition, %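 (compounds screened at 7.5 µM in platelet-rich plasma)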; 0.22% of 300,000 active;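 active means mean replicate score, as percent of positive control, at or above 50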
SENP8 block-1: blocks human SENP8 cleavage of Nedd8 substrate | inhibition, % at 20 µM | 0.64% of 360,000 active | AID 602440 | recombinant SENP8, Nedd8 substrate fluorescence | Q96LD8; in the data active means inhibition mostly above about 40%, no sharp cut-off; inactive means mostly below about 27%
SENP7 block: SENP7 protease inhibition; inhibition, % at 5 µM; 1.5% of 330,000 active; Q9BQF6; recombinant SENP7, Z-RLRGG-aminoluciferin luminescence, 40 min;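 active means inhibition above about 50% at the single test dose, limit read from the data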
SENP8 block-2: SENP8 protease inhibition; Q96LD8; purified SENP8, Z-RLRGG-aminoluciferin cleavage, luminescence; inhibition, % at 10 µM; 1.2% of 330,000 active; AID 2540; in the data active means inhibition above about 50%
SENP6 block: inhibitors of human SENP6 protease; Recombinant SENP6 catalytic domain, aminoluciferin luminescence; inhibition, % at 10 µM; 1.8% of 330,000 active;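 active means inhibition above about 50% at the single tested dose, limit read from the data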
Target sequence (Q9GZR1 628-1112 limits assumed): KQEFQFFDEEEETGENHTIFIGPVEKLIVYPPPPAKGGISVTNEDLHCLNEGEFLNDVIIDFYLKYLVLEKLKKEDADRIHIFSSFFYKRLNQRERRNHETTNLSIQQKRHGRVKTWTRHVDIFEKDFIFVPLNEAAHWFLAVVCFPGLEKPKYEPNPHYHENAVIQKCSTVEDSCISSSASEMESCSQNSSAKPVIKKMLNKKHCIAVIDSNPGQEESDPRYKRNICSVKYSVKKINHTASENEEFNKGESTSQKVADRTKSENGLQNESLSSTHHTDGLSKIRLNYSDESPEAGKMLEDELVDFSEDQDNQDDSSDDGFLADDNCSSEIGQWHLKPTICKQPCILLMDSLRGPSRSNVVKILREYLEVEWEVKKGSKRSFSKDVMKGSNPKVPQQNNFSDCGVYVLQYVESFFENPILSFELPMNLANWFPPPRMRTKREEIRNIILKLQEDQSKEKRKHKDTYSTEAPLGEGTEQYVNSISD
Large screens that a line does not name were inactive. An excerpt weighted towards active compounds, which were near 2.4% of everything screened.

Oc1c(N=Nc2nn[nH]n2)ccc2ccccc12	SENP8 block-1 55 (no result: Platelet DG rel, SENP7 block, SENP8 block-2, SENP6 block)
CC1=NC(=O)C(N=Nc2ccccc2C(=O)O)N1c1ccccc1 (stereo not given)	SENP8 block-1 48
Cc1ccc(CN2CCN(Cc3cn[nH]c3-c3cccc(F)c3)CC2CCO)o1 (stereo not given)	none
CN(C)c1ccc(/C=C/c2nc3ccccc3s2)cc1	Platelet DG rel 64, SENP7 block 99, SENP8 block-2 97, SENP6 block 99
COc1cc2c(cc1OC)-c1cc(Nc3cccc(C)c3)nc(=O)n1CC2	Platelet DG rel 86
O=C(N/N=C/c1ccc(Br)cc1)c1ccc(Br)o1	SENP7 block 76.5, SENP8 block-2 65.1, SENP6 block 86.4
Nc1nnc(SCC(=O)NC2CCCCCC2)s1	none
O=C1C=C(O)c2cccc(O)c2C1=O	SENP8 block-1 45, SENP6 block 66 (no result: Platelet DG rel)
CN(C)CCNC(=O)Cn1ccc2cc(S(=O)(=O)N3CCCCCC3)ccc21	none
Cc1nn(-c2ccccc2)c(Cl)c1/C=C1\SC(=S)N(CCCCCC(=O)O)C1=O	SENP8 block-1 54
O=C1CCCC/C1=C\Nc1ccc(C(=O)O)c(O)c1	SENP6 block 62
CN(C)c1cccc(/C=C(\C#N)c2ccccc2)c1	SENP8 block-2 57, SENP6 block 55
CC(C)=CCC[C@H](C)CC1Cc2[nH]c(=S)[nH]c(=O)c2C(c2ccc(Cl)cc2)O1 (stereo not given in full)	none (no result: Platelet DG rel, SENP7 block, SENP8 block-2, SENP6 block)
O=C(CN1C(=O)NC(Cc2c[nH]c3ccccc23)C1=O)NCC(F)(F)F (stereo not given)	none
Cc1ccccc1-n1c(C)cc(/C=N/Nc2ccc([N+](=O)[O-])cn2)c1C	SENP8 block-1 60
Cc1cccc(NC(=O)C(=O)NCC2CCCO2)c1 (stereo not given)	none
O=C1C(Nc2ccc(O)cc2)=C/C(=N/S(=O)(=O)c2cccs2)c2ccccc21	SENP8 block-1 83 (no result: SENP7 block, SENP8 block-2, SENP6 block)
O=C(O)c1ccc(NC2=C/C(=N/S(=O)(=O)c3cccs3)c3ccccc3C2=O)cc1	SENP8 block-1 98 (no result: Platelet DG rel, SENP7 block, SENP8 block-2, SENP6 block)
CC(=O)c1cccc(S(=O)(=O)Nc2cc(C(F)(F)F)ccc2N2CCOCC2)c1	none (no result: Platelet DG rel)
CCNc1nc(NC#N)nc(SCC(=O)OCC)n1	Platelet DG rel 54.9
CC(=O)N1N=C(c2ccc(C)cc2)OC1c1ccc(C)cc1 (stereo not given)	none
O=[N+]([O-])c1cc(C=Nc2cccc3c(O)cccc23)ccc1Cl	SENP8 block-2 60, SENP6 block 84 (no result: SENP8 block-1)
COc1ccc(C(=O)Nc2ccccc2C(=O)N/N=C/c2ccco2)cc1	Platelet DG rel 78.5
CC(=O)N1CCCC1(C(=O)O)c1ccccc1 (stereo not given)	none
NS(=O)(=O)c1cccc(NC(=O)c2cc3ccccc3o2)c1	none
Nc1nn2c(-c3ccccc3)cc(=O)[nH]c2c1N=Nc1ccc(Br)cc1	SENP8 block-1 41.4 (no result: Platelet DG rel, SENP7 block, SENP8 block-2, SENP6 block)
COCCN(C(=O)COC(=O)CCc1nc2ccccc2s1)c1c(N)n(Cc2ccccc2)c(=O)[nH]c1=O	Platelet DG rel 52
CCOc1cc(CNC2CCCC2)ccc1OCc1ccccc1Cl	none
O=c1sc2ccccc2c(N2CCCCC2)c1[N+](=O)[O-]	none
Oc1ccccc1CNc1cccc2cccnc12	SENP7 block 66.1, SENP8 block-2 78.9, SENP6 block 91.4
CC(=O)Nc1sc2c(c1C(N)=O)CCC2	none
CC(=O)Nc1ccccc1C(F)(F)F	none
CCN(CC)C(=O)Cn1cc(SCC(=O)NC2CCCCC2)c2ccccc21	none (no result: Platelet DG rel, SENP7 block, SENP8 block-2, SENP6 block)
Cc1cc(/C=N/Nc2ccc([N+](=O)[O-])cn2)c(C)n1-c1ccc(C(=O)O)cc1	SENP8 block-1 50
CCOC(=O)NN=C1CN(S(=O)(=O)c2ccc(C)cc2)C1	none
O=C(NS(=O)(=O)Oc1cccc(Cl)c1Cl)OC[C@@H]1CCCN2CCCCC12 (stereo not given in full)	none
CCNc1ccc(C(=O)NN=C2CCCC2)cc1[N+](=O)[O-]	none
CCOc1cc(C(c2c(C)[nH][nH]c2=O)c2c(C)[nH][nH]c2=O)ccc1OCc1ccc([N+](=O)[O-])cc1	SENP8 block-1 37
CC(=O)c1ccc(-c2nc3c4ccccc4ccn3c2C(C)=O)o1	Platelet DG rel 51
Cc1[nH]n(-c2ccccc2)c(=O)c1C(C[N+](=O)[O-])c1ccc(Cl)cc1 (stereo not given)	SENP8 block-1 45
O=C(O)c1ccc(N=N/C(=N\Nc2ccc(C(=O)O)cc2)c2ccccc2)cc1	SENP8 block-1 44.7
COc1cccc(N=Nc2c(N)[nH]n3c(=O)c4c(nc23)CCCC4)c1	SENP8 block-1 50
CCC(CC)CN1CCN=C1Nc1ccccc1	none (no result: Platelet DG rel)
